The results in this text go back to PubChem BioAssay (EPA / NIEHS).

Assay [1] is described as follows: ATG_CRE_CIS: Attagene CIS-FACTORIAL HepG2 Assay for human cAMP Responsive Element (CRE) binding protein 3 (AID 2282926). Conditions: HepG2 CRE cis-reporter, Attagene multiplexed mRNA; actives raise or lower the signal. The method, boiled down: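 Induced reporter mRNA from a CRE cis element, measured in HepG2 among many multiplexed units at 24 h. Detection used RT-PCR plus capillary electrophoresis of fluorescent fragments; DMSO served as negative control.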

In assay [2] the target is CCAAT/enhancer-binding protein beta (Homo sapiens) (UniProt P17676). As to the kind of experiment: ATG_C_EBP_CIS: Attagene CIS-FACTORIAL HepG2 Assay for human CCAAT/Enhancer Binding Protein (C/EBP) beta (AID 2282927). Conditions: HepG2 Attagene cis-factorial transcription factor reporter; actives raise or lower the signal. The procedure, abridged: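 Endogenous transcription factor activity in human liver HepG2 cells is inferred from induction of a CEBPB-linked reporter mRNA. Exposure lasts 24 h; activity is fitted in both directions relative to DMSO.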
Chain of CCAAT/enhancer-binding protein beta (Homo sapiens) (P17676 whole entry, looked up): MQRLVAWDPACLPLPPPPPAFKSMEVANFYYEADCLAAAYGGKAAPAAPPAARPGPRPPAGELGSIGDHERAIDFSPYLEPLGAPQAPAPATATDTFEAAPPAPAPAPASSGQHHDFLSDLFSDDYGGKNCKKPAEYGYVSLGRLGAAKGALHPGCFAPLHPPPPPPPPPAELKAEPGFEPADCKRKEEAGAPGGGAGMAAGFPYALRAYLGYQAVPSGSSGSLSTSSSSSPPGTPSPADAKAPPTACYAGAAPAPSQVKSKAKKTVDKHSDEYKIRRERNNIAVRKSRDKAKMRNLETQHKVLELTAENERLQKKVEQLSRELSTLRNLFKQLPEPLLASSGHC

The nature of assay [3]: ATG_CMV_CIS: Attagene CIS-FACTORIAL HepG2 Assay for human CMV (Internal Marker) (AID 2282928).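 Also: endpoint acts as a background internal control marker rather than a target.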 Conditions: HepG2 CMV promoter reporter, transcription factor profiling; actives raise or lower the signal. The procedure, abridged: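 Readout: fluorescent reporter cDNA fragments separated by capillary electrophoresis after RT-PCR and HpaI cut. Cells: HepG2 carrying transfected cis-promoter reporter constructs, dosed 24 h. Endpoint serves as background internal-marker control, fit bidirectionally versus DMSO.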

Assay [4] can be described thus: ATG_DR4_LXR_CIS: Attagene CIS-FACTORIAL HepG2 Assay for human Liver X Receptor (LXR), DR4 submotif (AID 2282929). The conditions noted are these: HepG2 Attagene DR4 cis-reporter, mRNA transcription; actives raise or lower the signal. The method, boiled down:
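Fluorescence intensity of labelled reporter cDNA fragments, separated by capillary electrophoresis, gives the signal. HepG2 cells bearing cis-regulated reporter constructs were treated 24 h; activity fitted bidirectionally relative to DMSO negative control.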

Assay [5] in a line: ATG_AP_1_CIS: Attagene CIS-FACTORIAL HepG2 Assay for human Activator Protein 1 (AP-1) (AID 2282931). Conditions: HepG2 Attagene cis-factorial AP-1 reporter mRNA; actives raise or lower the signal. The method, boiled down: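 Multiplexed HepG2 reporter assay, 24 h dosing. mRNA induction detected by RT-PCR plus capillary electrophoresis. Activity fitted in both directions against DMSO.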

Assay [6] can be described thus: ATG_AP_2_CIS: Attagene CIS-FACTORIAL HepG2 Assay for human Activator Protein 2 (AP-2) (AID 2282932). The conditions noted are these: HepG2 AP-2 cis-reporter, Attagene transcription factor profiling; actives raise or lower the signal. The procedure, abridged:
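Endogenous transcription factor activity is reported through transfected multiplex reporter constructs in HepG2, after 24 h of compound exposure. Transcripts were quantified by RT-PCR and capillary electrophoresis of fluorescent fragments. Bidirectional fit against DMSO.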

Assay [7] is described as follows: ATG_BRE_CIS: Attagene CIS-FACTORIAL HepG2 Assay for human Bone Morphogenetic Protein (BMP) Response Element (BRE) (AID 2282933). The conditions noted are these: HepG2 BMP response element reporter, Attagene transcription factor profiling; actives raise or lower the signal. The procedure, abridged:
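HepG2 cells transiently transfected with multiplexed cis-element reporter units were dosed with chemical for 24 h. Reporter mRNA was measured by RT-PCR with fluorescent labelling, HpaI digestion and capillary electrophoresis; bidirectional fitting relative to DMSO.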

The target of assay [8] is Transcription factor E2F1 (Homo sapiens) (UniProt Q01094). As to the kind of experiment: ATG_E2F_CIS: Attagene CIS-FACTORIAL HepG2 Assay for human E2F Transcription Factor 1 (AID 2282935). The conditions noted are these: HepG2 Attagene cis-reporter, E2F reporter RNA transcripts; actives raise or lower the signal. The procedure, abridged: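 Gain or loss of reporter transcript, fitted against DMSO, reflects E2F1-driven transcription. Transiently transfected HepG2 dosed 24 h before RNA isolation. Quantified by fluorescent RT-PCR products separated by capillary electrophoresis.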
Chain of Transcription factor E2F1 (Homo sapiens) (Q01094 whole entry, looked up): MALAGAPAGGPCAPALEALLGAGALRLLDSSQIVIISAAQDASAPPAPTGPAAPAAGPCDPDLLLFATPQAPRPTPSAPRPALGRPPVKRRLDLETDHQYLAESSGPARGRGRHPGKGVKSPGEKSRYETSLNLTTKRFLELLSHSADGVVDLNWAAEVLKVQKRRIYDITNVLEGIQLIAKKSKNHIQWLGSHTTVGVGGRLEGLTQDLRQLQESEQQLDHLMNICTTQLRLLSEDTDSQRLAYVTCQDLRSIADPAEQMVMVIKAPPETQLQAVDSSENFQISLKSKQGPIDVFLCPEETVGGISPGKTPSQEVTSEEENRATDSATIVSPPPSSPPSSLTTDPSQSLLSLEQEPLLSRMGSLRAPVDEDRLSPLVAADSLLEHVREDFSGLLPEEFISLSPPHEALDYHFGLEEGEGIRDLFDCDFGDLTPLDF

Assay [9] is described as follows: ATG_E_Box_CIS: Attagene CIS-FACTORIAL HepG2 Assay for human Enhancer Box (E-box) (AID 2282936). The conditions noted are these: HepG2 E-box cis-reporter transcription, actives raise or lower the signal. The method, boiled down:
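E-box-driven reporter transcripts measured in transiently transfected HepG2 after 24 h exposure: RNA reverse-transcribed, PCR-amplified, fluorescently labelled, digested and resolved by capillary electrophoresis. Gain or loss relative to DMSO.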

Assay [10] in a line: ATG_M_61_CIS: Attagene CIS-FACTORIAL HepG2 Assay for M61 Transcription Factor (Internal Marker) (AID 2282937). Conditions: HepG2 Attagene CIS-FACTORIAL M61 internal marker reporter; actives raise or lower the signal. The procedure, abridged:
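Endogenous transcription factor activity in HepG2 is read through transiently transfected cis-element reporter units. After 24 h dosing, RNA undergoes reverse transcription, PCR and primer extension with 6-FAM before capillary electrophoresis; DMSO-referenced bidirectional fit.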

Assay [11] is described as follows: ATG_EGR_CIS: Attagene CIS-FACTORIAL HepG2 Assay for human Early Growth Response 1 (EGR1) (AID 2282938). The conditions noted are these: HepG2 Attagene CIS-FACTORIAL EGR reporter mRNA; actives raise or lower the signal. The procedure, abridged:
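Activity is taken as induction or loss of reporter mRNA versus DMSO, fitted bidirectionally. Transcripts from cis-regulated reporter units in transiently transfected HepG2 were measured after 24 h by RT-PCR with capillary electrophoresis.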

Assay [12] in a line: ATG_M_19_CIS: Attagene CIS-FACTORIAL HepG2 Assay for M19 Transcription Factor (Internal Marker) (AID 2282939). The conditions noted are these: HepG2 Attagene CIS-FACTORIAL M19 internal marker reporter; actives raise or lower the signal. The procedure, abridged: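 HepG2 cells transiently transfected with cis-regulated multiple reporter transcription units were dosed for 24 h; reporter mRNA was quantified by RT-PCR, 6-FAM primer-extension labelling, HpaI digestion and capillary electrophoresis, with bidirectional fitting against DMSO baseline.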

A short description of assay [13]: ATG_Ets_CIS: Attagene CIS-FACTORIAL HepG2 Assay for human Erythroblast Transformation Specific (ETS) (AID 2282941). The conditions noted are these: HepG2 ETS cis-reporter transcription, actives raise or lower the signal. The procedure, abridged: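 RT-PCR/capillary electrophoresis fluorescence read-out of reporter mRNA; HepG2 transient multi-reporter transfection; 24 h compound exposure; gain or loss of signal fitted bidirectionally relative to DMSO.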

The target of assay [14] is Hepatocyte nuclear factor 3-beta (Homo sapiens) (UniProt Q9Y261). As to the kind of experiment: ATG_FoxA2_CIS: Attagene CIS-FACTORIAL HepG2 Assay for human Forkhead box A2 (FOXA2) (AID 2282942). Conditions: HepG2 cis-reporter transcription factor activity, 24 h; actives raise or lower the signal. The procedure, abridged:
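Reporter transcript induction is measured by fluorescence after capillary electrophoresis of RT-PCR products from HepG2 cells exposed 24 h. Cis-regulated reporter units report endogenous factor activity; curves fitted both directions against DMSO.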

Assay [15] can be described thus: ATG_FoxO_CIS: Attagene CIS-FACTORIAL HepG2 Assay for human Forkhead box O (FoxO) (AID 2282943). Conditions: HepG2 Attagene cis-reporter, FoxO element, mRNA; actives raise or lower the signal. The procedure, abridged: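 HepG2, transient MRTU transfection (cis element, endogenous TFs). Dose 24 h. TriZol RNA → oligo(dT) RT → PCR → 6-FAM primer extension → HpaI cut → CE. Gain/loss vs DMSO.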

A short description of assay [16]: ATG_GATA_CIS: Attagene CIS-FACTORIAL HepG2 Assay for human GATA Binding Protein (AID 2282944). The conditions noted are these: HepG2 GATA cis-element reporter, Attagene multiplex mRNA; actives raise or lower the signal. The procedure, abridged: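 HepG2 cells transiently transfected with multiplexed cis-element reporter units reflecting endogenous transcription factor activity; reporter mRNA measured after 24 h dosing by RT-PCR, 6-FAM labeling, HpaI digestion and capillary electrophoresis. Bidirectional fitting versus DMSO baseline.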

The nature of assay [17]: ATG_GLI_CIS: Attagene CIS-FACTORIAL HepG2 Assay for human Zinc Finger Protein GLI1 (AID 2282945). The conditions noted are these: HepG2, Attagene cis-factorial reporter mRNA, GLI element; actives raise or lower the signal. The procedure, abridged:
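Bidirectional curve fits relative to DMSO, using reporter mRNA levels from RT-PCR plus capillary electrophoresis. Cells were HepG2 transiently carrying cis-regulated reporter constructs, harvested 24 h after dosing.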

A short description of assay [18]: ATG_ERE_CIS: Attagene CIS-FACTORIAL HepG2 Assay for Estrogen Response Element (ERE) (AID 2282940). Conditions: HepG2 ERE cis-reporter, Attagene RNA transcript; actives raise or lower the signal. The procedure, abridged:
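HepG2 cells transiently transfected with cis-promoter-driven multiplexed reporter transcription units report endogenous TF activity. After 24 h compound exposure, reporter mRNA is quantified by RT-PCR with capillary electrophoresis fluorescence; bidirectional fitting versus DMSO baseline.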

In assay [19] the target is Aryl hydrocarbon receptor (Homo sapiens) (UniProt P35869). As to the kind of experiment: ATG_Ahr_CIS: Attagene CIS-FACTORIAL HepG2 Assay for human Aryl Hydrocarbon Receptor (Ahr) (AID 2282930). The conditions noted are these: HepG2 AhR cis-factorial reporter transcription; actives raise or lower the signal. The method, boiled down: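 Transient MRTU transfection of HepG2 → 24 h compound exposure → total RNA, oligo(dT) RT → PCR, 6-FAM extension, HpaI cut → CE fluorescence. DMSO = baseline; bidirectional curve fit.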
Chain of Aryl hydrocarbon receptor (Homo sapiens) (P35869 whole entry, looked up): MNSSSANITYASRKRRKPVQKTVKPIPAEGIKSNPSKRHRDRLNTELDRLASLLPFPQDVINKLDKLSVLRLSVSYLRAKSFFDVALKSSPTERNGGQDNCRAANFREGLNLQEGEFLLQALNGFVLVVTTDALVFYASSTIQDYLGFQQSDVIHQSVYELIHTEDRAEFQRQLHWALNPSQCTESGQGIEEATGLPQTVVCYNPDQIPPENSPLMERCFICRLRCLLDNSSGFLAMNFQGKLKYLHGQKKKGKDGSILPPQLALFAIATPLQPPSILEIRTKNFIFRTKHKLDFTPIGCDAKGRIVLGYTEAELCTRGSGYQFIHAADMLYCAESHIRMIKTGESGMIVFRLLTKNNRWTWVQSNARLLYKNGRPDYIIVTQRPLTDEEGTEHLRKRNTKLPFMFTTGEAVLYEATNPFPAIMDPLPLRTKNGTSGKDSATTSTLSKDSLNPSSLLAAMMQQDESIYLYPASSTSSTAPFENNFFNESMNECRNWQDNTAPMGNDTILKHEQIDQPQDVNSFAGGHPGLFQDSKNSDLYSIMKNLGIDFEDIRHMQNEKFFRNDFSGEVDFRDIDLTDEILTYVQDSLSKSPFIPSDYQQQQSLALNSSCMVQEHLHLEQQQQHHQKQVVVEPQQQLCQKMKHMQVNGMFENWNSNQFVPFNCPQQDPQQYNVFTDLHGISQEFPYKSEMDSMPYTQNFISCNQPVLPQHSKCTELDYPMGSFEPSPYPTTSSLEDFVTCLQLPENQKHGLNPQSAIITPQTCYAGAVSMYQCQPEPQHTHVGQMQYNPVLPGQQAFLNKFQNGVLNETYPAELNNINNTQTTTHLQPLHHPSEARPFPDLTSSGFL

The target of assay [20] is Bile acid receptor (Homo sapiens) (UniProt Q96RI1). As to the kind of experiment: ATG_IR1_CIS: Attagene CIS-FACTORIAL HepG2 Assay for human Nuclear Receptor Subfamily 1 Group H Member 4 (NR1H4), IR1 submotif (AID 2282946). Conditions: IR1 reporter transcription, actives raise or lower the signal. The procedure, abridged: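 HepG2 cells transiently transfected with multiplexed cis-element reporter units read endogenous transcription factor activity. After 24 h compound exposure, reporter mRNA was quantified by RT-PCR, fluorescent labelling, HpaI digestion and capillary electrophoresis; bidirectional fitting versus DMSO baseline.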
Chain of Bile acid receptor (Homo sapiens) (Q96RI1 whole entry, looked up): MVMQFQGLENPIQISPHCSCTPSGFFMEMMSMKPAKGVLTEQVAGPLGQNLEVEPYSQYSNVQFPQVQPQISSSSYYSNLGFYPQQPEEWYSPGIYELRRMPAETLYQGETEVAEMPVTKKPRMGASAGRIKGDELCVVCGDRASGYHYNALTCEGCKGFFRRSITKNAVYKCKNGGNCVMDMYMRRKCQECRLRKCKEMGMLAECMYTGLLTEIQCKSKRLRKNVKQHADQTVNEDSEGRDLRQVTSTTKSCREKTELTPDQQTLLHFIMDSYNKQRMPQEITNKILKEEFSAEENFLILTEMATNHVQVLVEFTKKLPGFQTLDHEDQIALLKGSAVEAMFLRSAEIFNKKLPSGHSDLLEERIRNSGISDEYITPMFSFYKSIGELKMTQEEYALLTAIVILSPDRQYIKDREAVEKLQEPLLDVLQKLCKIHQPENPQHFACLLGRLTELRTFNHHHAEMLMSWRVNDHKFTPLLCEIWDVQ

Each structure is given as a SMILES string. Several values for one entry are separate records, joined by “and”; a condition that tells them apart may be missing. Identical values can stand only once. Some structures have more than one record in an assay (separate samples or runs), and their calls can disagree. Activity calls are given as the source filed them. The calls were made as follows: active = hit-call score of the fitted dose curve at least 0.9, where 1 is the maximum; inactive = score below 0.9.

Chain of Hepatocyte nuclear factor 3-beta (Homo sapiens) (Q9Y261 whole entry, looked up): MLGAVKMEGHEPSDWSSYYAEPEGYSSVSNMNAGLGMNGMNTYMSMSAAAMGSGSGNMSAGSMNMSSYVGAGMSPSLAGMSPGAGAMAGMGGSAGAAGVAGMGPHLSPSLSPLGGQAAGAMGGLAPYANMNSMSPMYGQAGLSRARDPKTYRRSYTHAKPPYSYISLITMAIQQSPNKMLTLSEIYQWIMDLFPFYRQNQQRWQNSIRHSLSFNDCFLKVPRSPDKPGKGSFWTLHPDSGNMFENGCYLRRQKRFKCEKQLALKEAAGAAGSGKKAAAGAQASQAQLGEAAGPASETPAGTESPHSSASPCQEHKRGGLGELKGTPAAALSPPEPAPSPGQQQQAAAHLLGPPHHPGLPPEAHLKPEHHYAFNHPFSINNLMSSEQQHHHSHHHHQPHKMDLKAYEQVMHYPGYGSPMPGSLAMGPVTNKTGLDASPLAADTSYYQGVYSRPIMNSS

With `Oc1ccccc1O`, the compound was classed as inactive in [1], in assay [2], in assay [4], in [6], in assay [7] and in assay [8]. Also, the outcome in [9], in [10], in assay [11], in [12], in assay [13] and in [14] was inactive. Also, the compound was classed as inactive in assay [15], in [16] and in assay [17]. For the same compound, the AC50 is 25 µM (active) in assay [3] and 13.3 µM (active) in assay [5].

For `Oc1ccc(O)cc1`, the compound was classed as inactive in assay [1], in [2], in assay [3], in [4], in assay [8] and in assay [9]. Further, the outcome in assay [10], in assay [11], in assay [12], in [13], in assay [14] and in [15] was inactive. The call in assay [16] and in assay [17] was inactive. In addition, the AC50 in assay [5] is 48.3 µM (active); in [6], 28.8 µM (active); in [7] it was 200 µM (active); in assay [18], 35.6 µM (active).

`O=C(Oc1ccccc1)c1cccc(C(=O)Oc2ccccc2)c1`: the result in assay [1], in [2], in assay [3], in assay [4], in assay [19] and in assay [5] was inactive. In addition, the call in assay [6], in [7], in [8], in assay [9], in assay [10] and in [11] was inactive. Moreover, the call in [12], in assay [13], in assay [14], in assay [15], in assay [16] and in [17] was inactive. In addition, the result in assay [20] was inactive.

In the case of `CC(=O)[C@@]1(O)CC[C@H]2[C@@H]3CCC4=CC(=O)CC[C@]4(C)[C@H]3CC[C@@]21C`, the outcome in assay [1], in [2], in [3], in [4], in assay [5] and in [6] was inactive. For the same compound, the result in assay [7], in [8], in assay [9], in [10], in assay [11] and in [12] was inactive. In addition, the outcome in assay [13], in assay [14], in assay [15], in [16] and in assay [17] was inactive. Also, the AC50 in assay [9] was 4.34 µM (active) and 27 µM (active) and 33.6 µM (active).
